# Substitutions are numbered along the chain they refer to.
# Experiments:
# Test in all cases: PBM; 200 nM protein, PBS
# Conditions in all cases: dsDNA, one strand shown
# ALX3 [1] = target: ALX3 (Homo sapiens, UniProt O95076 139-225, N203Q)
# ALX3 [2] = target: ALX3 (Homo sapiens, UniProt O95076 139-225)
# ALX3 [3] = target: ALX3 (Homo sapiens, UniProt O95076 139-225, L168Q)
# ALX3 [4] = target: ALX3 (Homo sapiens, UniProt O95076 139-225, L168V)
# ALX3 [5] = target: ALX3 (Homo sapiens, UniProt O95076 139-225, N203S)
# Sequence of ALX3 (Homo sapiens, UniProt O95076 139-225, N203S) (O95076 139-225 N203S): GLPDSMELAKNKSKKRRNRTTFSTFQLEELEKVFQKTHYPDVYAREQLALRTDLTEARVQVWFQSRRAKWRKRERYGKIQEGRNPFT
# PROP1 = PROP1 (Homo sapiens, UniProt O75360 56-141)
# Sequence of PROP1 (O75360 56-141): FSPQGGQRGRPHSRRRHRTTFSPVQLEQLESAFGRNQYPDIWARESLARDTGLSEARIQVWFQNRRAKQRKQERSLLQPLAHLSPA
# HOXD13 [6] = target: HOXD13 (Homo sapiens, UniProt P35453 263-343, T313R)
# Sequence of HOXD13 (Homo sapiens, UniProt P35453 263-343, T313R) (P35453 263-343 T313R): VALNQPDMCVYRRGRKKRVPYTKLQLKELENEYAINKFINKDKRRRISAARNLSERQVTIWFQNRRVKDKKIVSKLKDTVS
# HOXD13 [7] = target: HOXD13 (Homo sapiens, UniProt P35453 263-343)
# Sequence of HOXD13 (Homo sapiens, UniProt P35453 263-343) (P35453 263-343): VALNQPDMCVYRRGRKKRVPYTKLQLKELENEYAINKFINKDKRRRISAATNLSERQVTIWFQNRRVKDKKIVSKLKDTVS
# NKX2-6 [8] = target: T1, NKX2-6 (Homo sapiens, UniProt A6NCS4 118-204)
# T1 sequence: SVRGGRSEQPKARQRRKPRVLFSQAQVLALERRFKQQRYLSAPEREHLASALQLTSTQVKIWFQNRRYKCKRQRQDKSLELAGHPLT
# HOXD13 [9] = target: HOXD13 (Homo sapiens, UniProt P35453 263-343, T313A)
# Sequence of HOXD13 (Homo sapiens, UniProt P35453 263-343, T313A) (P35453 263-343 T313A): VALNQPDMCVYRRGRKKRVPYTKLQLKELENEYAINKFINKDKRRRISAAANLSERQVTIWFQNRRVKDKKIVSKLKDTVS
# NKX2-6 [10] = target: T2, NKX2-6 (Homo sapiens, UniProt A6NCS4 118-204, F151L)
# T2 sequence: T1 sequence with F34L
# HOXC9 = HOXC9 (Homo sapiens, UniProt P31274 178-260, R222W)
# Sequence of HOXC9 (P31274 178-260 R222W): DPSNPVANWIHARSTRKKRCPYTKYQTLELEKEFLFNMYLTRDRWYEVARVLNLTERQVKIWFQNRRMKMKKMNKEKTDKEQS
# Sequence of ALX3 (Homo sapiens, UniProt O95076 139-225, N203Q) (O95076 139-225 N203Q): as the sequence (O95076 139-225 N203S) above, with S65Q counted along it
# Sequence of ALX3 (Homo sapiens, UniProt O95076 139-225) (O95076 139-225): as the sequence (O95076 139-225 N203S) above, with S65N counted along it
# Sequence of ALX3 (Homo sapiens, UniProt O95076 139-225, L168Q) (O95076 139-225 L168Q): as the sequence (O95076 139-225 N203S) above, with L30Q, S65N counted along it
# Sequence of ALX3 (Homo sapiens, UniProt O95076 139-225, L168V) (O95076 139-225 L168V): as the sequence (O95076 139-225 N203S) above, with L30V, S65N counted along it
sequence,measurement,setting,value
ATTTACGG,binding signal,ALX3 [1],"8.3 upbm affinity estimate (log intensity, higher = more binding, comparable within an allelic series)"
same,binding signal,ALX3 [2],"10.1 upbm affinity estimate (log intensity, higher = more binding, comparable within an allelic series)"
GGATGGCC,binding signal,ALX3 [1],"7.66 upbm affinity estimate (log intensity, higher = more binding, comparable within an allelic series)"
same,binding signal,ALX3 [2],"7.74 upbm affinity estimate (log intensity, higher = more binding, comparable within an allelic series)"
same,binding signal,ALX3 [3],"7.73 upbm affinity estimate (log intensity, higher = more binding, comparable within an allelic series)"
same,binding signal,ALX3 [4],"7.67 upbm affinity estimate (log intensity, higher = more binding, comparable within an allelic series)"
same,binding signal,ALX3 [5],"7.67 upbm affinity estimate (log intensity, higher = more binding, comparable within an allelic series)"
ACCGCGGT,binding signal,ALX3 [1],"7.85 upbm affinity estimate (log intensity, higher = more binding, comparable within an allelic series)"
same,binding signal,ALX3 [2],"8.03 upbm affinity estimate (log intensity, higher = more binding, comparable within an allelic series)"
same,binding signal,ALX3 [3],"7.86 upbm affinity estimate (log intensity, higher = more binding, comparable within an allelic series)"
same,binding signal,ALX3 [4],"7.92 upbm affinity estimate (log intensity, higher = more binding, comparable within an allelic series)"
same,binding signal,ALX3 [5],"7.86 upbm affinity estimate (log intensity, higher = more binding, comparable within an allelic series)"
GCGCGAGC,binding signal,ALX3 [1],"7.77 upbm affinity estimate (log intensity, higher = more binding, comparable within an allelic series)"
same,binding signal,ALX3 [2],"7.84 upbm affinity estimate (log intensity, higher = more binding, comparable within an allelic series)"
same,binding signal,ALX3 [3],"7.77 upbm affinity estimate (log intensity, higher = more binding, comparable within an allelic series)"
same,binding signal,ALX3 [4],"7.76 upbm affinity estimate (log intensity, higher = more binding, comparable within an allelic series)"
same,binding signal,ALX3 [5],"7.83 upbm affinity estimate (log intensity, higher = more binding, comparable within an allelic series)"
GGCAGTTA,binding signal,ALX3 [1],"8.06 upbm affinity estimate (log intensity, higher = more binding, comparable within an allelic series)"
same,binding signal,ALX3 [2],"9.02 upbm affinity estimate (log intensity, higher = more binding, comparable within an allelic series)"
same,binding signal,ALX3 [3],"8.19 upbm affinity estimate (log intensity, higher = more binding, comparable within an allelic series)"
same,binding signal,ALX3 [4],"8.14 upbm affinity estimate (log intensity, higher = more binding, comparable within an allelic series)"
same,binding signal,ALX3 [5],"8.16 upbm affinity estimate (log intensity, higher = more binding, comparable within an allelic series)"
CTCCAGCC,binding signal,ALX3 [1],"7.6 upbm affinity estimate (log intensity, higher = more binding, comparable within an allelic series)"
same,binding signal,ALX3 [2],"7.5 upbm affinity estimate (log intensity, higher = more binding, comparable within an allelic series)"
same,binding signal,ALX3 [3],"7.62 upbm affinity estimate (log intensity, higher = more binding, comparable within an allelic series)"
same,binding signal,ALX3 [4],"7.62 upbm affinity estimate (log intensity, higher = more binding, comparable within an allelic series)"
same,binding signal,ALX3 [5],"7.57 upbm affinity estimate (log intensity, higher = more binding, comparable within an allelic series)"
ATAAATGG,binding signal,ALX3 [1],"8.33 upbm affinity estimate (log intensity, higher = more binding, comparable within an allelic series)"
same,binding signal,ALX3 [2],"9.85 upbm affinity estimate (log intensity, higher = more binding, comparable within an allelic series)"
ACCAGCGG,binding signal,ALX3 [1],"7.79 upbm affinity estimate (log intensity, higher = more binding, comparable within an allelic series)"
same,binding signal,ALX3 [2],"7.56 upbm affinity estimate (log intensity, higher = more binding, comparable within an allelic series)"
same,binding signal,ALX3 [3],"7.79 upbm affinity estimate (log intensity, higher = more binding, comparable within an allelic series)"
same,binding signal,ALX3 [4],"7.78 upbm affinity estimate (log intensity, higher = more binding, comparable within an allelic series)"
same,binding signal,ALX3 [5],"7.78 upbm affinity estimate (log intensity, higher = more binding, comparable within an allelic series)"
CGAAATCA,binding signal,ALX3 [1],"8.09 upbm affinity estimate (log intensity, higher = more binding, comparable within an allelic series)"
same,binding signal,ALX3 [2],"9.04 upbm affinity estimate (log intensity, higher = more binding, comparable within an allelic series)"
same,binding signal,PROP1,"7.77 upbm affinity estimate (log intensity, higher = more binding, comparable within an allelic series)"
same,binding signal,ALX3 [5],"8.15 upbm affinity estimate (log intensity, higher = more binding, comparable within an allelic series)"
CTAACAAC,binding signal,ALX3 [1],"8.26 upbm affinity estimate (log intensity, higher = more binding, comparable within an allelic series)"
same,binding signal,ALX3 [2],"9.15 upbm affinity estimate (log intensity, higher = more binding, comparable within an allelic series)"
same,binding signal,ALX3 [5],"8.24 upbm affinity estimate (log intensity, higher = more binding, comparable within an allelic series)"
AATATTAA,binding signal,ALX3 [1],"8.6 upbm affinity estimate (log intensity, higher = more binding, comparable within an allelic series)"
same,binding signal,ALX3 [5],"8.69 upbm affinity estimate (log intensity, higher = more binding, comparable within an allelic series)"
CATTTATA,binding signal,HOXD13 [6],"10.7 upbm affinity estimate (log intensity, higher = more binding, comparable within an allelic series)"
ATCGCTAA,binding signal,ALX3 [1],"8.25 upbm affinity estimate (log intensity, higher = more binding, comparable within an allelic series)"
same,binding signal,ALX3 [2],"9.67 upbm affinity estimate (log intensity, higher = more binding, comparable within an allelic series)"
same,binding signal,ALX3 [5],"8.28 upbm affinity estimate (log intensity, higher = more binding, comparable within an allelic series)"
CAGCACCC,binding signal,ALX3 [1],"7.8 upbm affinity estimate (log intensity, higher = more binding, comparable within an allelic series)"
same,binding signal,ALX3 [2],"7.73 upbm affinity estimate (log intensity, higher = more binding, comparable within an allelic series)"
same,binding signal,ALX3 [3],"7.75 upbm affinity estimate (log intensity, higher = more binding, comparable within an allelic series)"
same,binding signal,ALX3 [4],"7.68 upbm affinity estimate (log intensity, higher = more binding, comparable within an allelic series)"
same,binding signal,ALX3 [5],"7.8 upbm affinity estimate (log intensity, higher = more binding, comparable within an allelic series)"
ACGTTAGT,binding signal,ALX3 [1],"8.16 upbm affinity estimate (log intensity, higher = more binding, comparable within an allelic series)"
same,binding signal,ALX3 [2],"9.39 upbm affinity estimate (log intensity, higher = more binding, comparable within an allelic series)"
same,binding signal,ALX3 [5],"8.22 upbm affinity estimate (log intensity, higher = more binding, comparable within an allelic series)"
ATTTAAAT,binding signal,ALX3 [1],"8.56 upbm affinity estimate (log intensity, higher = more binding, comparable within an allelic series)"
same,binding signal,ALX3 [5],"8.68 upbm affinity estimate (log intensity, higher = more binding, comparable within an allelic series)"
TCACTAAA,binding signal,HOXD13 [6],"10.1 upbm affinity estimate (log intensity, higher = more binding, comparable within an allelic series)"
same,binding signal,HOXD13 [7],"10.6 upbm affinity estimate (log intensity, higher = more binding, comparable within an allelic series)"
GCCTCCAC,binding signal,HOXD13 [6],"9.56 upbm affinity estimate (log intensity, higher = more binding, comparable within an allelic series)"
same,binding signal,NKX2-6 [8],"9.6 upbm affinity estimate (log intensity, higher = more binding, comparable within an allelic series)"
same,binding signal,HOXD13 [7],"9.59 upbm affinity estimate (log intensity, higher = more binding, comparable within an allelic series)"
same,binding signal,HOXD13 [9],"9.61 upbm affinity estimate (log intensity, higher = more binding, comparable within an allelic series)"
same,binding signal,NKX2-6 [10],"9.3 upbm affinity estimate (log intensity, higher = more binding, comparable within an allelic series)"
AATCATTC,binding signal,ALX3 [1],"8.14 upbm affinity estimate (log intensity, higher = more binding, comparable within an allelic series)"
same,binding signal,ALX3 [2],"10 upbm affinity estimate (log intensity, higher = more binding, comparable within an allelic series)"
same,binding signal,ALX3 [5],"8.17 upbm affinity estimate (log intensity, higher = more binding, comparable within an allelic series)"
GATACGAC,binding signal,HOXD13 [6],"9.91 upbm affinity estimate (log intensity, higher = more binding, comparable within an allelic series)"
same,binding signal,HOXD13 [7],"10.3 upbm affinity estimate (log intensity, higher = more binding, comparable within an allelic series)"
ATTTGACC,binding signal,ALX3 [1],"8.13 upbm affinity estimate (log intensity, higher = more binding, comparable within an allelic series)"
same,binding signal,ALX3 [2],"9.49 upbm affinity estimate (log intensity, higher = more binding, comparable within an allelic series)"
same,binding signal,ALX3 [5],"8.24 upbm affinity estimate (log intensity, higher = more binding, comparable within an allelic series)"
GAATATCA,binding signal,ALX3 [1],"8.19 upbm affinity estimate (log intensity, higher = more binding, comparable within an allelic series)"
same,binding signal,ALX3 [2],"8.71 upbm affinity estimate (log intensity, higher = more binding, comparable within an allelic series)"
same,binding signal,ALX3 [5],"8.23 upbm affinity estimate (log intensity, higher = more binding, comparable within an allelic series)"
TATAAACA,binding signal,HOXD13 [6],"10.7 upbm affinity estimate (log intensity, higher = more binding, comparable within an allelic series)"
ATAACACG,binding signal,HOXD13 [6],"10.1 upbm affinity estimate (log intensity, higher = more binding, comparable within an allelic series)"
same,binding signal,HOXD13 [7],"10.7 upbm affinity estimate (log intensity, higher = more binding, comparable within an allelic series)"
CTCATCAA,binding signal,ALX3 [1],"8.12 upbm affinity estimate (log intensity, higher = more binding, comparable within an allelic series)"
same,binding signal,ALX3 [2],"9.41 upbm affinity estimate (log intensity, higher = more binding, comparable within an allelic series)"
same,binding signal,ALX3 [5],"8.16 upbm affinity estimate (log intensity, higher = more binding, comparable within an allelic series)"
GCATTAGA,binding signal,ALX3 [1],"8.11 upbm affinity estimate (log intensity, higher = more binding, comparable within an allelic series)"
same,binding signal,ALX3 [2],"9.95 upbm affinity estimate (log intensity, higher = more binding, comparable within an allelic series)"
same,binding signal,ALX3 [5],"8.12 upbm affinity estimate (log intensity, higher = more binding, comparable within an allelic series)"
TTATAGAA,binding signal,ALX3 [1],"8.31 upbm affinity estimate (log intensity, higher = more binding, comparable within an allelic series)"
same,binding signal,ALX3 [2],"9.6 upbm affinity estimate (log intensity, higher = more binding, comparable within an allelic series)"
same,binding signal,ALX3 [5],"8.38 upbm affinity estimate (log intensity, higher = more binding, comparable within an allelic series)"
ATTATTTA,binding signal,ALX3 [1],"8.54 upbm affinity estimate (log intensity, higher = more binding, comparable within an allelic series)"
same,binding signal,ALX3 [5],"8.69 upbm affinity estimate (log intensity, higher = more binding, comparable within an allelic series)"
CATTTGCC,binding signal,ALX3 [1],"7.93 upbm affinity estimate (log intensity, higher = more binding, comparable within an allelic series)"
same,binding signal,ALX3 [2],"8.86 upbm affinity estimate (log intensity, higher = more binding, comparable within an allelic series)"
same,binding signal,ALX3 [5],"7.93 upbm affinity estimate (log intensity, higher = more binding, comparable within an allelic series)"
CTTTTATA,binding signal,HOXD13 [6],"10.7 upbm affinity estimate (log intensity, higher = more binding, comparable within an allelic series)"
ATAAATAA,binding signal,ALX3 [1],"8.6 upbm affinity estimate (log intensity, higher = more binding, comparable within an allelic series)"
same,binding signal,HOXC9,"11.1 upbm affinity estimate (log intensity, higher = more binding, comparable within an allelic series)"
same,binding signal,ALX3 [5],"8.76 upbm affinity estimate (log intensity, higher = more binding, comparable within an allelic series)"
ATTAGTTA,binding signal,ALX3 [1],"8.55 upbm affinity estimate (log intensity, higher = more binding, comparable within an allelic series)"
same,binding signal,ALX3 [5],"8.67 upbm affinity estimate (log intensity, higher = more binding, comparable within an allelic series)"
CCTATTAC,binding signal,ALX3 [1],"8.28 upbm affinity estimate (log intensity, higher = more binding, comparable within an allelic series)"
same,binding signal,ALX3 [2],"10.8 upbm affinity estimate (log intensity, higher = more binding, comparable within an allelic series)"
same,binding signal,ALX3 [5],"8.28 upbm affinity estimate (log intensity, higher = more binding, comparable within an allelic series)"
AGATTTTA,binding signal,ALX3 [1],"8.19 upbm affinity estimate (log intensity, higher = more binding, comparable within an allelic series)"
same,binding signal,ALX3 [2],"9.08 upbm affinity estimate (log intensity, higher = more binding, comparable within an allelic series)"
same,binding signal,ALX3 [5],"8.26 upbm affinity estimate (log intensity, higher = more binding, comparable within an allelic series)"
ATATTCAA,binding signal,ALX3 [1],"8.33 upbm affinity estimate (log intensity, higher = more binding, comparable within an allelic series)"
same,binding signal,ALX3 [2],"9.13 upbm affinity estimate (log intensity, higher = more binding, comparable within an allelic series)"
same,binding signal,ALX3 [4],"8.63 upbm affinity estimate (log intensity, higher = more binding, comparable within an allelic series)"
